In PubChem BioAssay (EPA / NIEHS):
Values joined by “and” are separate entries in the source; they are usually repeats but may differ in a detail not shown here. Equal entries are not always repeated. Results filed as inconclusive are left out. Active and inactive are the calls of the source. How the source made its calls: active means hit-call score of the fitted dose curve at least 0.9, where 1 is the maximum; inconclusive means response in the unintended direction; inactive means score below 0.9.

Assay: ATG_XTT_Cytotoxicity: Cytotoxicity Assessment in the Attagene TRANS-FACTORIAL HepG2 Assay (AID 2283584);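 on AC50: cells exposed to compound for 24 h before reading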
Procedure: ATG_XTT_Cytotoxicity is a cell-based, single-readout assay that uses HepG2, a human liver cell line, with measurements taken at 24 hours after chemical dosing in a 24-well plate.ATG_XTT_Cytotoxicity is one of one assay component(s) measured or calculated from the ATG_XTT_Cytotoxicity assay. It is designed to make measurements of cell number, a form of viability reporter, as detected with […] signals by XTT cytotoxicity assay technology.Data from the assay component ATG_XTT_Cytotoxicity was analyzed into 1 assay endpoint. This assay endpoint, ATG_XTT_Cytotoxicity, was analyzed in the positive analysis fitting direction relative to DMSO as the negative control and baseline of activity. Using a type of viability reporter, loss-of-signal activity can be used to understand changes in the viability. Furthermore, this assay endpoint can be referred to as a primary readout, because the performed assay has only produced 1 assay endpoint. To generalize the intended target to other relatable targets, this assay endpoint is annotated to the cell cycle intended target family, where the subfamily is cytotoxicity.
Human liver HepG2 cells are transiently transfected with multiple reporter transcription units (MRTUs) in 6-well plates using FuGene 6 reagent (Roche; 3 ml FuGene/1 mg DNA). The MRTU constructs are regulated by a cis-regulating element (promoter). […] A major difference between the CIS and TRANS system is that in CIS activities of endogenous TFs are measured, whereas the TRANS assay evaluates changes in activities of exogenous, chimeric NR-Gal4 proteins. […] At the end of 24 hour incubation, total RNA was isolated using TriZol reagent (Invitrogen). The isolated RNA is then reverse-transcribed using oligo(dT) primer and Mo-MLV reverse transcriptase (Invitrogen) with DNAse I (Ambion) treatment for 30 min. The one-tenth of the produced cDNA was amplified by PCR using Taq DNA polymerase (Invitrogen) and two reporter sequence-specific primers. The PCR products were fluorescently labeled by primer extension with 6-arboxyfluorescein (6-FAM) 5'-labeled reporter sequence-specific primer (2 min at 95 C, 20 s at 68 C and 10 min at 72 C) and these products were digested with 5U of HpaI (New England Biolabs) for 2h at 37 C. The fragments were purified using Qiaquick PCR columns (Qiagen), analyzed on an ABI 3130xL genetic analyzer (Applied Biosystems) with peak positions identified by using a set of X-rhodamine (ROX)-labeled MapMarker1000 molecular weight standards (BioVentures). The raw capillary electrophoresis data was processed using Attagraph software (Attagene).

Row | Compound | outcome | AC50
1 | O=C(Oc1ccccc1)c1ccc(O)cc1 | inactive | 
2 | O=Cc1ccc(Cl)c([N+](=O)[O-])c1 | inactive | 
3 | CCCCCCCCCCCCN |  | 68.9 µM (active) and 58.2 µM (active)
4 | C=CC(C)(C)O | inactive | 
5 | CCCCC(CC)COCCC#N (stereo not given) | inactive | 
6 | Cc1ccc2ccccc2n1 | inactive | 
7 | c1ccc2[nH]ccc2c1 | inactive | 
8 | CCCCOCCOCCSC#N | inactive | 
9 | CC(=O)OCCOC(C)=O | inactive | 
10 | CCCCCCCCCCC(CO)CCCCCCCC (stereo not given) | inactive | 
11 | C=CC(=O)OCCn1c(=O)n(CCOC(=O)C=C)c(=O)n(CCOC(=O)C=C)c1=O |  | 71 µM (active)
12 | COC(=O)c1ccc(C)cc1 | inactive | 
13 | CC(C)(C)C(=O)c1ccccc1 | inactive | 
14 | Nc1ccc(F)c([N+](=O)[O-])c1 | inactive | 
15 | O=c1[nH]nnc2ccccc12 | inactive | 
16 | OC[C@H]1O[C@H](O[C@]2(CCl)O[C@H](CCl)[C@@H](O)[C@@H]2O)[C@H](O)[C@@H](O)[C@H]1Cl | inactive | 
17 | c1cc(C(c2ccc(OCC3CO3)cc2)c2ccc(OCC3CO3)cc2)ccc1OCC1CO1 (stereo not given) | inactive | 
18 | Cc1ccccc1C=O | inactive | 
19 | C[Si](O[Si](C)(C)C)O[Si](C)(C)C | inactive | 
20 | COCCCOc1ccnc(CS(=O)c2nc3ccccc3[nH]2)c1C (stereo not given) | inactive | 

Row | Compound | outcome | AC50
21 | Clc1ccc2c(c1)C(N1CCNCC1)=Nc1ccccc1O2 |  | 41.8 µM (active)
22 | C=CC(=O)NCOCC(C)C | inactive | 
23 | CCCCCCCCCCCCN(CCCCCCCCCCCC)CCCCCCCCCCCC | inactive | 
24 | CCC(=O)OCCC(C)CCC=C(C)C (stereo not given) | inactive | 
25 | O=C(O)C[C@H](O)C[C@H](O)/C=C/c1c(C2CC2)nc2ccccc2c1-c1ccc(F)cc1 | inactive | 
26 | C=C(C)[C@@H]1CC[C@@H](C)C[C@@H]1O | inactive | 
27 | COc1ccc(OC)c(OC)c1 | inactive | 
28 | O=C(O)CCCCCCCC(=O)O | inactive | 
29 | COc1cc(C)cc(O)c1 | inactive | 
30 | C[C@]12CC[C@H]3[C@@H](CCC4=CC(=O)CC[C@@]43C)[C@@H]1CC[C@@H]2C(=O)CO | inactive | 
31 | Cc1ccc(C=O)s1 | inactive | 
32 | CSc1nc(NC2CC2)nc(NC(C)(C)C)n1 | inactive | 
33 | O=C(O)c1cn(C2CC2)c2cc(N3CCNCC3)c(F)cc2c1=O | inactive | 
34 | O=P(c1ccccc1)(c1ccccc1)c1ccccc1 | inactive | 
35 | C=C(C)C(=O)NCCCN(C)C | inactive | 
36 | CC(C)(C)c1n[nH]c(=S)n(N)c1=O | inactive | 
37 | CCC(=O)/C=C/C1C(C)=CCCC1(C)C (stereo not given) | inactive | 
38 | COc1cc(C=O)ccc1OC(=O)C(C)C | inactive | 
39 | Cc1cccc(C)c1C | inactive | 
40 | O=C(O)c1snc(Cl)c1Cl | inactive | 
